Test results reported in PubChem BioAssay.
Activity calls are given as the source filed them.

Legend:
[1] = optical density shifts of acrAB sulA E. coli – strain DRC41, OD650, 48 h, E. coli filamentation inducer project, primary screen (AID 1152); details: higher = more signal, called active from +8 up or from −8 down;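 further: E. coli MC1000 strain DRC41 lacking acrAB efflux pump and sulA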
[2] = probe aLefty1 binding on compound microarray – biochemical, small-molecule microarray, 635/667 nm fluorescence, primary screen (AID 1153); details: higher = more signal;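 further: score merges spot fluorescence with signal-to-noise ratio from the scanned slide images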
[3] = plasmodial surface anion channel blockers, osmotic lysis – cell-based, P. falciparum Indochina, OD700, 1 h, primary screen (AID 1154); details: P. falciparum Indochina infected RBC osmotic lysis, higher = more signal, called active from +8 up or from −8 down
[4] = plasmodial surface anion channel blockers, osmotic lysis – cell-based, P. falciparum Indochina, OD700, 2 h, primary screen (AID 1155);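 further: lysis reports solute entry through the parasite surface anion channel PSAC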; details: P. falciparum Indochina infected erythrocytes, higher = more signal, called active from +8 up or from −8 down
[5] = changes in parasitized red cell lysis, either direction – P. falciparum Indochina, OD700, 3 h, PSAC antagonist project, primary screen (AID 1156); details: P. falciparum-infected erythrocytes, osmotic lysis, higher = more signal, called active from +8 up or from −8 down
[6] = plasmodial surface anion channel blockers, osmotic lysis – cell-based, P. falciparum Indochina, OD700, 18 h, primary screen (AID 1157); details: P. falciparum Indochina infected erythrocytes, osmotic lysis OD700, 18 h; higher = more signal, called active from +8 up or from −8 down
[7] = S6 kinase pathway phospho-S6 level changes – cell-based, A549, cytoblot, luminescence, serum-stimulated, primary screen (AID 1158); details: 5 h, higher = more signal;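 further: serum-stimulated A549 lung adenocarcinoma cells; signal is phosphorylated S6 detected by cytoblot immunostaining with HRP secondary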
[8] = molecular target: NADPH oxidase 2 (Homo sapiens) (UniProt P04839); assay: compounds shifting NOX2 Amplex Red fluorescence – cell-based, HEK293-NOX2, PMA-stimulated, NOX inhibitor project, primary screen (AID 1159); details: 45 min, higher = more signal, called active from +8 up or from −8 down; further: test concentration not given here
Chain of NADPH oxidase 2 (Homo sapiens) (P04839 whole entry, looked up): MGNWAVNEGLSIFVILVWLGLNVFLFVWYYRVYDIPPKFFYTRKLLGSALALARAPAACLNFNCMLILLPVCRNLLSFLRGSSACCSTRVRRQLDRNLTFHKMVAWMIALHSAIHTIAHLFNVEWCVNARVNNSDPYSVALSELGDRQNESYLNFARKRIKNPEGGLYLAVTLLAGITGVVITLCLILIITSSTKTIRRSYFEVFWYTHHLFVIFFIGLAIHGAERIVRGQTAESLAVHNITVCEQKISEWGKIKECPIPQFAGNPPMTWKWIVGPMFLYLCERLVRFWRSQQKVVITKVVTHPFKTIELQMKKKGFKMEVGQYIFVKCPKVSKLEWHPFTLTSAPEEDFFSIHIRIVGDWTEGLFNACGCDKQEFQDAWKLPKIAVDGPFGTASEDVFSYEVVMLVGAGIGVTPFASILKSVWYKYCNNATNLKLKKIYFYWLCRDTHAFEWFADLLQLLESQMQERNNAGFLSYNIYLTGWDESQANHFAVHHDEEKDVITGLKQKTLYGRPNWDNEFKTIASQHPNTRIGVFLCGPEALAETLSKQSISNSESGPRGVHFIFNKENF

[9] = molecular target: NADPH oxidase 4 (Homo sapiens) (UniProt Q9NPH5); assay: compounds shifting NOX4 Amplex Red fluorescence – cell-based, HEK293-NOX4, tetracycline-induced, NOX inhibitor project, primary screen (AID 1160); details: HEK293-NOX4, Amplex Red H2O2 fluorescence, 45 min; higher = more signal, called active from +8 up or from −8 down
Chain of NADPH oxidase 4 (Homo sapiens) (Q9NPH5 whole entry, looked up): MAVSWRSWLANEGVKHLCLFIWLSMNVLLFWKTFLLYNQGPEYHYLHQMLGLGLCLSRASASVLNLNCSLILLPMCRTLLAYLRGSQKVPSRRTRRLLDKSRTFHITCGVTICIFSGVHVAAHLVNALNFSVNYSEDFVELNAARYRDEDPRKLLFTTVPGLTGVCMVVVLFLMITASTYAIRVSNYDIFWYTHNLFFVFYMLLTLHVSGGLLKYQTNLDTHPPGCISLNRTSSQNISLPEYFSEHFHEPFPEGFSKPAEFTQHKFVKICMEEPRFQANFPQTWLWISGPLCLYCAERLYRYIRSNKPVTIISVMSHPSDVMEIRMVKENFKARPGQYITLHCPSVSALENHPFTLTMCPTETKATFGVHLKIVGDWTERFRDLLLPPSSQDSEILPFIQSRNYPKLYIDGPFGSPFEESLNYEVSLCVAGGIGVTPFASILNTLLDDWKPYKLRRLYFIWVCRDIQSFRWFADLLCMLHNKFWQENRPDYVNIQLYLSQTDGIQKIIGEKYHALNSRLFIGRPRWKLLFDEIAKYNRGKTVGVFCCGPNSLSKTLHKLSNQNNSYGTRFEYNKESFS

[10] = molecular target: NADPH oxidase 5 (Homo sapiens) (UniProt Q96PH1); assay: compounds shifting NOX5 Amplex Red fluorescence – cell-based, HEK293-NOX5, NOX inhibitor project, primary screen (AID 1161); details: HEK293-NOX5, ionomycin, 45 min, higher = more signal
Chain of NADPH oxidase 5 (Homo sapiens) (Q96PH1 whole entry, looked up): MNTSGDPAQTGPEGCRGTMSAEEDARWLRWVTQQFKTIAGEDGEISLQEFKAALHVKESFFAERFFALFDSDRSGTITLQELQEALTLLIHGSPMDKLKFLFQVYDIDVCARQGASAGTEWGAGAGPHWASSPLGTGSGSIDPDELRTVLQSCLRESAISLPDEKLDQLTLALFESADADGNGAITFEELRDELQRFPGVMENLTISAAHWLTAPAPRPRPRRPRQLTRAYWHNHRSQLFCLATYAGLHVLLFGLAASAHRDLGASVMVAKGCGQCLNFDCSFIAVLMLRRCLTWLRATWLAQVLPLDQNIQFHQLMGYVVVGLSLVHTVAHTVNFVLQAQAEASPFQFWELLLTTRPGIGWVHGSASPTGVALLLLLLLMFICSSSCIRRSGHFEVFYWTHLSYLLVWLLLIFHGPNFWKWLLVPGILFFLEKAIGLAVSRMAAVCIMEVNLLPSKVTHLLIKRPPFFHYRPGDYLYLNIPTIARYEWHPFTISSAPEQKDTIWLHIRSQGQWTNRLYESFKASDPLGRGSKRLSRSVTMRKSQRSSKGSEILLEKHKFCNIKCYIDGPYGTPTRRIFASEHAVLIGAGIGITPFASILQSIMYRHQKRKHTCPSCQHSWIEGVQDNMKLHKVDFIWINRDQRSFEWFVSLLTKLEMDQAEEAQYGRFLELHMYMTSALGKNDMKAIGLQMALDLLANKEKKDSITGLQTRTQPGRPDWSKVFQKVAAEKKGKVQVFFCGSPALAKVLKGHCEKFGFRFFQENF

| Compound | z-score [1] | composite z-score [2] | z-score [3] | z-score [4] | z-score [5] | z-score [6] | z-score [7] | z-score [8] | z-score [9] | z-score [10] |
| --- | --- | --- | --- | --- | --- | --- | --- | --- | --- | --- |
| C=CCOC(=O)[C@H]1[C@@H]2C(=O)O[C@@H](c3ccccc3)[C@@H](c3ccccc3)N2[C@@H](c2ccc(OCCOC(=O)[C@@H]3C[C@@H]4C(=O)N5CCC[C@H]5C(=O)N4[C@@H]3c3ccc(O)cc3)cc2)[C@]12C(=O)Nc1ccccc12 | 0.891 (inactive) | 0.137 | 2.72 (inactive) | 1.04 (inactive) | 2.96 (inactive) | 0.668 (inactive) | 0.193 | 1.64 (inactive) | 1.21 (inactive) | 1.57 |
| O=C(O)[C@@]1(Cc2ccccc2)N=C(c2ccc(OCCCO)cc2)O[C@H]1c1ccccc1 | 0.922 (inactive) | -0.251 | 3.67 (inactive) | 0.132 (inactive) | -0.466 (inactive) | 0.445 (inactive) | -0.134 | 0.18 (inactive) | 0.864 (inactive) | 1.33 |
| O=C1OCCC=C[C@H]2OC34C=CCN(c5ccc6ccccc6c5)C(=O)[C@H]3N(CCCCCO)C(=O)[C@@H]4C12 (stereo not given in full) | 1.3 (inactive) | 0.831 | 3.56 (inactive) | 0.526 (inactive) | 2 (inactive) | 0.599 (inactive) | -0.37 | 1.95 (inactive) | 0.913 (inactive) | 2.57 |
| O=C1O[C@H](c2ccccc2)[C@H](c2ccccc2)N2[C@H]1[C@@H](C(=O)Nc1nc3ccccc3s1)[C@]1(C(=O)Nc3ccccc31)[C@H]2c1ccc(O)cc1 | -0.626 (inactive) | -0.294 | 1.53 (inactive) | 2.51 (inactive) | 0.486 (inactive) | 1.69 (inactive) | 0.192 | 0.844 (inactive) | 0.479 (inactive) | 0.201 |
| C=CC[C@@]1(C(=O)NCC(O)CO)N=C(c2ccc(OCCCO)cc2)O[C@@H]1c1ccccc1N=[N+]=[N-] (stereo not given in full) | 1 (inactive) | 0.18 | 34.8 (active) | 27.8 (active) | 3.23 (inactive) | 6.75 (inactive) | 1.58 | -2.45 (inactive) | 0.918 (inactive) | -2.74 |
| O=C(CS)NCCCCCCNC(=O)[C@H]1C[C@H]2C(=O)NCC(=O)N2[C@H]1c1ccc(O)cc1 | -0.618 (inactive) | -0.0969 | 2.33 (inactive) | 0.141 (inactive) | -2.02 (inactive) | 0.23 (inactive) | -0.598 | 1.45 (inactive) | 0.407 (inactive) | -0.391 |
| C=CCNC(=O)[C@@H]1[C@H]2C(=O)O[C@H](c3ccccc3)[C@H](c3ccccc3)N2[C@H](c2ccc(O)cc2)[C@@]12C(=O)N(C(=O)OCCOC)c1ccccc12 | 0.808 (inactive) | 0.149 | 1.35 (inactive) | -0.27 (inactive) | 0.123 (inactive) | -1.08 (inactive) | 1.64 | 0.818 (inactive) | -0.913 (inactive) | -2.08 |
| CCCCCN1CC=CC23O[C@@H]4/C=C\CCCOC(=O)C4[C@H]2C(=O)N(CCCCCCO)[C@@H]3C1=O (stereo not given in full) | 2.24 (inactive) | -0.146 | 2.25 (inactive) | 0.753 (inactive) | -0.387 (inactive) | 0.158 (inactive) | 5.32 | 0.876 (inactive) | 0.243 (inactive) | 1.75 |
| CCOC(=O)C1=C[C@@H](CC)N(S(=O)(=O)c2ccc(C)cc2)[C@H]1c1ccccc1 | -1.03 (inactive) | 0.271 | 1.83 (inactive) | 0.797 (inactive) | -0.187 (inactive) | 0.415 (inactive) | -0.388 | 0.0452 (inactive) | -0.606 (inactive) | -0.182 |
| COC(=O)[C@@]1(Cc2ccccc2)N=C(c2ccc(OCCCO)cc2)O[C@H]1c1ccccc1N=[N+]=[N-] | 0.388 (inactive) | 0.129 | 29.2 (active) | 24.1 (active) | 1.79 (inactive) | 5.76 (inactive) | 0.661 | -2.01 (inactive) | 0.373 (inactive) | -1.06 |
| COCCOC(=O)N1C(=O)[C@@]2(c3cc(C#CCC(C(=O)OC)C(=O)OC)ccc31)[C@H](c1ccc(O)cc1)N1[C@H](c3ccccc3)[C@H](c3ccccc3)OC(=O)[C@H]1[C@@H]2C(N)=O | -0.648 (inactive) | 0.245 | 9.52 (active) | 1.33 (inactive) | 0.0021 (inactive) | 0.213 (inactive) | -0.185 | 1.4 (inactive) | 0.525 (inactive) | 1.14 |
| COc1ccc(C#Cc2ccc3c(c2)[C@]2(C(=O)N3)[C@H](C(=O)NC[C@H](O)c3ccccc3)[C@H]3C(=O)O[C@H](c4ccccc4)[C@H](c4ccccc4)N3[C@@H]2c2ccc(OCCO)cc2)cc1 | -0.877 (inactive) | 0.0711 | 2.93 (inactive) | 1.97 (inactive) | -0.0845 (inactive) | 1.52 (inactive) | -0.321 | 1.4 (inactive) | -1.22 (inactive) | 0.636 |
| CCOC(=O)C[C@H]1[C@H](OC(=O)c2ccccc2-c2ccccc2)[C@@H](NC(=O)Cc2ccc(OC)cc2)c2cc(OCCCO)ccc2N1C(=O)c1ccccc1 | -1.14 (inactive) | -0.0877 | 1.57 (inactive) | 0.316 (inactive) | 0.432 (inactive) | 0.208 (inactive) | -0.127 | 1.02 (inactive) | 1.15 (inactive) | -0.26 |
| Cc1cc(C)c(C(O)C2C=CC3C(=O)N(C)C(=O)C3N2Nc2ccccc2)c(C)c1 (stereo not given) | -1.52 (inactive) | 1.5 | 0.277 (inactive) | 0.519 (inactive) | -0.168 (inactive) | 1.03 (inactive) | -0.858 | -0.802 (inactive) | -3.6 (inactive) | -1.96 |
